Inconclusive results are not listed. Active and inactive are the calls of the source. Calls come from the whole dose curve; as a rule, active = well fitted cell-killing curve with a large enough effect; inconclusive = small, poorly fitted or top-dose-only effect; inactive = flat fitted curve, though single readings scatter.
Test: Cell Viability - LYMP2-024 (AID 988); note: nearly all actives have a fitted effect of over 60% in size
Settings: LYMP2-024 lymphoblastoid cell viability; series mostly up to 92.2 µM
Source text: NIH Chemical Genomics Center [NCGC]
NIH Molecular Libraries Screening Centers Network [MLSCN]
National Institutes of Environmental Health Sciences [NIEHS]
National Toxicology Program [NTP]
We have developed a 1536-well cell-based assay for quantitative high throughput screening (qHTS) against a number of cell lines to determine in vitro cytotoxicity of small molecules. This particular assay uses a human lymphoblastoid cell line (LYMP2-024) purchased from Coriell Institute for Medical Research.
NCGC Assay Protocol Summary:
The CellTiter-Glo luminescent cell viability assay (Promega) is a homogeneous method to measure the number of viable cells in culture. The end point readout of this assay is based on quantitation of intracellular ATP, an indicator of metabolic activity, using the luciferase reaction. Luciferase catalyzes the oxidation of beetle Luciferin to oxyluciferin and light in the presence of ATP. The luminescent signal is proportional to amount of ATP present.
Using the CellTiter-Glo luminescent cell viability assay, the amount of cellular ATP was measured in the lymphoblastoid cell line with complete culture medium following compound treatment for 24 hours. The assay was performed in opaque white Kalypsys 1536-well plates. In the screen, tetraoctylammonium bromide was used as positive control. Library compounds were measured for their ability to cause acute toxicity in the cell line, as reflected by a decrease in intracellular ATP levels, in a concentration-dependent manner. […] AC50 values were determined from concentration-response data modeled with the standard Hill equation.
qHTS protocol for CellTiter Glo lymphoblastoid cellular assay
[Step] [Parameter] [Value] [Description]
1. Reagent; 5 uL; 2500 lymphoblastoid cells/well
2. Time; 5 hr; 37 C incubation
4. Controls; 23 nL; Tetraoctylammonium bromide 6.4pM to 92 uM
5. Time; 24 hr; 37 C incubation
6. Reagent; 5 uL; CellTiter Glo reagent
7. Time; 30 min; Room Temperature
8. Detection; Luminescence; Viewlux plate reader
Keywords: cell viability, cytotoxicity, lymphoblastoid cell line, luminescence, NTPHTS, NTPHTS_NCGC, NIEHS, DSSTox, MLSMR, MLSCN, NIH Roadmap, qHTS, NCGC
With `COc1ccc(O)cc1` the outcome was “inactive”. In the case of `CCCC(O)C(CC)CO` (configuration not stated), the outcome is reported as “inactive”. With `Cc1c(N(C)C)c(=O)n(-c2ccccc2)n1C` the outcome was “inactive”. With `CCCCCC(N)=O` the outcome was “inactive”. In the case of `CC(=O)OCC(COC(C)=O)OC(C)=O`, the outcome is reported as “inactive”. In the case of `CCN(CC)C(=O)c1cccc(C)c1`, the outcome is reported as “inactive”. For `Nc1ccc(S(=O)(=O)c2ccc(N)cc2)cc1`, the outcome was “inactive”. For `CC(=O)NS(=O)(=O)c1ccc(N)cc1`, the outcome was “inactive”. For `Cc1cc(C)nc(NS(=O)(=O)c2ccc(N)cc2)n1`, the outcome was “inactive”. In the case of `CC(=O)Nc1cccc(O)c1`, the outcome is reported as “inactive”. In the case of `O=C1c2cccc(O)c2C(=O)c2c(O)cccc21`, the outcome is reported as “inactive”. For `O=C1C(c2[nH]c3ccccc3c2O)=Nc2ccccc21`, the outcome was “inactive”. With `CCCCOC(=O)c1ccc(N)cc1` the outcome was “inactive”. In the case of `FC(F)(F)C(Cl)Br` (configuration not stated), the outcome is reported as “inactive”. In the case of `CC1CC(OC(=O)c2ccccc2O)CC(C)(C)C1` (configuration not stated), the outcome is reported as “inactive”. With `CCCCCCCC(=O)OCC(COC(=O)CCCCCCC)OC(=O)CCCCCCC` the outcome was “inactive”. With `O=C(O)CCCCC1CCSS1` (configuration not stated) the outcome was “inactive”. In the case of `O=C(c1ccccc1)C(O)c1ccccc1` (configuration not stated), the outcome is reported as “inactive”. In the case of `C=CCNC(N)=S`, the outcome is reported as “inactive”. With `CC(=O)Nc1ccccc1` the outcome was “inactive”. With `Cc1cc(=O)[nH]c(=S)[nH]1` the outcome was “inactive”. In the case of `CC(=O)Nc1ccc(C(=O)O)cc1`, the outcome is reported as “inactive”.

— PubChem BioAssay (NCATS)
